The values below come from ChEMBL document CHEMBL1201862, “PubChem BioAssay data set” (2004).

The campaign covered roughly 400,000 compounds. About 2,100 (0.53%) were called active. Roughly 14% stayed inconclusive and do not appear here. No rule for the calls is given here. For the sample, actives were picked, then their nearest neighbours and some compounds at random.

The target in this experiment is Ataxin-2 (Homo sapiens) (UniProt Q99700). The experiment in a line: qHTS for Inhibitors of ATXN expression. The class given is functional.
Ataxin-2 (Homo sapiens), sequence (Q99700 whole entry): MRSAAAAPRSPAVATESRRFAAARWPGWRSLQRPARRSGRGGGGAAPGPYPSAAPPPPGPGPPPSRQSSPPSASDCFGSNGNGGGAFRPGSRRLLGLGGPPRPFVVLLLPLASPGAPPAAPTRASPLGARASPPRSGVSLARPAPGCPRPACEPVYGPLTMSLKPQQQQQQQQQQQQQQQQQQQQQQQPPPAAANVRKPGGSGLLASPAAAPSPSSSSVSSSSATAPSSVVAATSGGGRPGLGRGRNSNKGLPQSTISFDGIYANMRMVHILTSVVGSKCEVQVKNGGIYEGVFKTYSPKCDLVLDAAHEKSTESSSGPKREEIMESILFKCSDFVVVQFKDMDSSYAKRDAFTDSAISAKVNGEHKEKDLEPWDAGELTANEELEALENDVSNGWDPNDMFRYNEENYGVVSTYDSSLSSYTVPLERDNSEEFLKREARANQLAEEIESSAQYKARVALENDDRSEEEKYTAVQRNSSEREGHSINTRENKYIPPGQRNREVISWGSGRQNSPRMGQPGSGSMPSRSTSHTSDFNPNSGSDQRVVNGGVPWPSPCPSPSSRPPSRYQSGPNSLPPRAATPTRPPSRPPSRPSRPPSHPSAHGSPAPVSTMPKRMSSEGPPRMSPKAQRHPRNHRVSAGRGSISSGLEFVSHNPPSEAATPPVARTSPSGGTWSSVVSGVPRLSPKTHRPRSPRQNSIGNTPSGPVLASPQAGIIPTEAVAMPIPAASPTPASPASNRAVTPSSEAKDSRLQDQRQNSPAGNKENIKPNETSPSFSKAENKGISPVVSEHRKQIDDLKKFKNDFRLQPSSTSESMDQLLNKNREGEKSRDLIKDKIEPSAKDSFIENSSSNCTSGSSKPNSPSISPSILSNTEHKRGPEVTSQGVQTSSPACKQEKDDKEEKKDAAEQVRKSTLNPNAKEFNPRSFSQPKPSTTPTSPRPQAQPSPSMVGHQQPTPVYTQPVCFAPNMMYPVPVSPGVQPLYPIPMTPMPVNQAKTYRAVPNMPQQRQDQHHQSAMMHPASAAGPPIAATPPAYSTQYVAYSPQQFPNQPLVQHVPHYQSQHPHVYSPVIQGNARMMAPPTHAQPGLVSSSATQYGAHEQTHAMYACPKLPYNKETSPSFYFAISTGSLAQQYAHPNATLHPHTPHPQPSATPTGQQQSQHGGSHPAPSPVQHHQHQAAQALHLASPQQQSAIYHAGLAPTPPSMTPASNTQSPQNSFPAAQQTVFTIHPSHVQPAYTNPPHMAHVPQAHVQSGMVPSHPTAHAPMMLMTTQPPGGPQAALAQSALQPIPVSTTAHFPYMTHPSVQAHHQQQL
As for `COc1ccc(C)cc1NC(=O)CN(C)S(=O)(=O)c1ccc2c(c1)CC(C)N2C(C)=O` (centres undefined), the Potency entry was “inactive”. In the case of `O=C(NCc1csc(-c2cccs2)n1)c1cccc(Cl)c1` it was “inactive”; in that of `N#CC1=C(N)N2C(=C(C#N)C1c1cccc(Br)c1)Nc1ccccc12` (centres undefined), “inactive”. Then `COc1ccccc1CNC(=O)CCC1N=C2c3ccccc3N=C(SCc3ccc(C)cc3C)N2C1=O` (centres undefined), with 17.8 µM (active). Then `CCOc1ccc(C2C=C(c3cccc(OC)c3)Nc3nnnn32)cc1` (centres undefined), with “inactive”. For the compound `c1ccc(-c2cc(-c3ccc(N4CCOCC4)cc3)nc3ccccc23)cc1`, the Potency result was “inactive”. As to `CC1=NN(c2ccccc2)C(=O)/C1=C/C=C/c1ccc(N(C)C)cc1`, the Potency was 17.8 µM (active). For `COCCCNc1nc2ccccc2nc1NS(=O)(=O)c1cc(Cl)ccc1Cl`, the Potency entry is “inactive”.

Take `CN(C)c1ccc(/C=N/N=C2/SC(CC(=O)O)C(=O)N2c2ccc(O)cc2)cc1` (centres undefined): the Potency result was “inactive”. Turning to `CCCCNC(=O)c1cc2c(=O)n3cccc(C)c3nc2n(Cc2ccncc2)c1=N`, the Potency result was “inactive”. On to `Cc1ccc(Cc2c(-c3ccccc3)nc3cc(C)ccn23)cc1`, for which the Potency is 22.4 µM (active).

For `CSc1ccc(/C=C/c2ccc3cccc(O)c3n2)cc1`, the Potency result is “inactive”.

As to `CCc1cc(=O)oc2c(CN3CCN(C)CC3)c(O)c(Cl)cc12`, the Potency result was “inactive”. Consider `CCOC(=O)c1sc(NC(=O)CSc2nc3c(cc2C#N)CCCCCC3)c(C#N)c1C`, for which the Potency entry is “inactive”. Then `CN(C)CCN/C=C1/C(=O)N(Cc2ccc3c(c2)OCO3)C(=O)c2ccccc21`, with “inactive”.

Consider `CCn1c(SC(C)C(=O)Nc2nnc(C)s2)nnc1-c1ccco1` (centres undefined), for which the Potency entry was “inactive”. Take `CC(=O)c1ccc(N2CCN(C(=O)c3ccc(Cn4c(=S)[nH]c5ccc(N6CCOCC6)cc5c4=O)cc3)CC2)cc1`: the Potency result is “inactive”. On to `CC(C)CCn1c(=O)c2ccccc2n2c(S)nnc12`, for which the Potency entry is “inactive”. For `COc1ccc(NC(=O)c2c(NC(=O)CCC(=O)O)sc3c2CCCCC3)cc1`, the Potency result is “inactive”. In the case of `CN(C)CCCNC(=O)C[C@H]1C[C@H](C(=O)N2CCOCC2)[C@@]2(CCC3CCCC3)c3[nH]c4cc(-c5ccco5)ccc4c3CCN2C1=O` it was 35.5 µM (active).

For the compound `COc1cc2cc(C(=O)N3CCN(Cc4ccc5c(c4)OCO5)CC3)c(=O)oc2cc1OC`, the Potency result is “inactive”. As for `CC1(C)C/C(=N\NC(=S)Nc2ccccc2F)c2cc(O)ccc2O1`, the Potency entry was “inactive”. For `CC(Sc1nc2ccccc2s1)C(=O)N(C)Cc1ccccc1` (centres undefined), the Potency result is “inactive”. Take `CC(=O)C1=CCC(c2ccc(Br)cc2)N(S(=O)(=O)c2ccc(C)cc2)C1` (centres undefined): the Potency is 20 µM (active).

As for `CC(C)(C)OC(=O)NCc1ccc(NC(=O)c2[nH]cnc2C(=O)N[C@@H](Cc2ccccc2)C(=O)OCc2ccccc2)cc1`, the Potency was 35.5 µM (active). Then `Cc1ccc(S(=O)(=O)NNc2c3ccccc3nc3ccc(Cl)cc23)cc1`, with “inactive”; and `COc1ccc(NC(=S)N2CCC(C(=O)c3ccc(Cl)cc3)CC2)cc1`, with “inactive”; and `COc1cccc(C(=O)COC(=O)CCC(=O)c2ccccc2)c1`, with “inactive”. In the case of `c1cc(-c2sc(-c3ccncc3)c(-c3ccncc3)c2-c2ccncc2)ccn1` it was “inactive”; in that of `CCCOC(=O)c1ccc(Oc2c(C)n[nH]c2-c2ccc(OCC)cc2O)cc1`, 31.6 µM (active); in that of `CCOC(=O)CNS(=O)(=O)c1ccc2c3c(cccc13)C(=O)N2CC`, “inactive”.

For `O=C(CC1CCCCC1)NCc1nc(-c2ccccc2)no1`, the Potency entry is “inactive”. In the case of `Oc1ccc(C23CC4CC(CC(C4)C2)C3)cc1O` it was 39.8 µM (active); in that of `O=C(O)C(=O)/C(=C\c1cccc(Cl)c1)c1ccc2ccccc2n1`, “inactive”; in that of `CN1CCc2ccc(NC(=O)c3ccc(C(F)(F)F)cc3)cc2C1`, “inactive”. In the case of `Cc1cccc(N=Nc2c(O)[nH]c3ccc(F)cc23)c1` it was “inactive”; in that of `CC(C)Oc1ccc(C(=O)/C=C2/C(=O)Nc3ccccc32)cc1`, 39.8 µM (active); in that of `Nc1cccc2c1C(=O)N(c1ccccc1)C2=O`, “inactive”. Then `CCc1cccc(NC(=O)C2CCN(c3ncnc4sc(C)c(C)c34)CC2)c1`, with 33.6 µM (active); and `Cc1cccc(C)c1Nc1c(-c2ccc(N3CCOCC3)cc2)nc2cnccn12`, with “inactive”. For `O=C(NC1CCN(Cc2ccccc2)CC1)c1ccccc1Cl`, the Potency entry is “inactive”. On to `CCN(CC)CC(C)CNC(=O)c1cc(-c2ccc(Br)s2)nc2ccccc12` (centres undefined), for which the Potency is 14.1 µM (active). In the case of `COc1ccccc1[C@H]1C(c2ccccc2)=NN(c2ccccc2)[C@@H]1CO` it was “inactive”. `NC(Cc1ccc(Cl)cc1)c1csc(Nc2ccc(C(=O)c3ccccc3)cc2)n1` (centres undefined): the Potency is 39.8 µM (active). In the case of `C=CC[C@@H](CC(=O)NCCO)C(=O)N[C@H](COC(=O)[C@@H](CC=C)Cc1ccc(F)cc1)Cc1c[nH]c2ccccc12` it was 35.5 µM (active). Then `N#C/C(=C\c1c(Oc2ccccc2F)nc2ccccn2c1=O)C(=O)NC1CCS(=O)(=O)C1` (centres undefined), with “inactive”; and `CCCSc1nnc(NC(=O)c2sc3nc(-c4cccs4)ccc3c2N)s1`, with “inactive”; and `Cc1cc(/C=C2\NC(=S)NC2=O)c(C)n1-c1cccnc1`, with “inactive”. Turning to `CCOC(=O)Cc1c(C)nc2c(-c3ccc(Cl)cc3)c(C)nn2c1C`, the Potency result is “inactive”. In the case of `COc1ccc(/C=C2/SC(=S)N(CCCC(=O)N3CCN(C)CC3)C2=O)cc1` it was 17.8 µM (active); in that of `COc1cc(/C=C/C(=O)N2C(=O)c3cccc(N)c3C2=O)cc(OC)c1OC`, “inactive”; in that of `CCN(CC)CC(=O)Nc1sc(C)c(C)c1C(=O)c1ccc(C)cc1`, “inactive”. Then `CC(C)C1Cc2c(sc3ncnc(NN)c23)CO1` (centres undefined), with “inactive”; and `COCCCn1c(C(=O)N2CCOCC2)cc2c(=O)n3ccccc3nc21`, with “inactive”; and `CN(C)CCCN(C(=O)C1COc2ccccc2O1)c1nc2ccc(F)cc2s1` (centres undefined), with “inactive”. With `O=C(COC(=O)C1CC(=O)N(Cc2ccccc2)C1)Nc1cccc([N+](=O)[O-])c1` (centres undefined), the Potency result was “inactive”. Then `COCCCn1c(=N)c(C(=O)NCC2CCCO2)cc2c(=O)n3ccccc3nc21` (centres undefined), with “inactive”.

`COc1ccccc1CNc1ccc(Br)cn1`: the Potency entry was “inactive”. Turning to `CCCCCCSc1cc(-c2nc3cc(C)ccn3c2NCCCC)ccc1OC`, the Potency is 35.5 µM (active). Take `O=c1c2ccccc2sn1-c1ccc(Cl)cc1Cl`: the Potency was 35.5 µM (active). In the case of `O=C(COC(=O)c1c2c(nc3ccccc13)/C(=C\c1ccco1)CC2)NC1CCCC1` it was “inactive”; in that of `O=C(N/N=C/c1c(O)ccc2ccccc12)c1cccc(C(F)(F)F)c1`, “inactive”; in that of `C/C(=N\NC(=O)c1cc2ccccc2cc1O)c1ccc(C)o1`, “inactive”. In the case of `CCOc1ccc(/C=C/c2nc(C#N)c(NCCCOC)o2)cc1` it was “inactive”; in that of `CCCCn1c(=O)[nH]c2nc3cc(NC(C)=O)ccc3nc2c1=O`, “inactive”. For `CCCc1cc(NCc2ccccn2)n2c(nc3ccccc32)c1C#N`, the Potency result was “inactive”. Consider `Nc1c(-c2ccc3c(c2)OCCO3)oc2ccccc2c1=O`, for which the Potency entry was “inactive”. In the case of `C[C@@H]1CN([C@@H](C)CO)C(=O)c2cccc(NC(=O)C3CCCCC3)c2O[C@@H]1CN(C)Cc1ccc(Cl)c(Cl)c1` it was 35.5 µM (active); in that of `CCN1CCCC1CNC(=O)c1ccc2c(c1)NC(=O)/C(=C\c1ccc(OC)c(OC)c1)S2` (centres undefined), 31.6 µM (active).
